Consider twelve molecules from PubChem BioAssay.

As usually defined, the viability is a read-out of living cells in per cent, often relative to untreated cells. As a reminder, the AC50 is the midpoint of the concentration-response curve, whichever way the signal moves. In general, IC50 refers to the concentration at which inhibition is half-maximal.

Experiment [1] in a line: growth inhibition of DIPG glioma cells, dose response, cell-based, SU-DIPG-XIII, MIPE5.0, CellTiter-Glo, qHTS (AID 1347064; cut-off not given, nearly all actives have AC50 up to about 23 µM). The note with it: SU-DIPG-XIII viability, CellTiter-Glo ATP luminescence. A general note: ATP-based viability assays read luminescence as a measure of living cells.
Experiment [2] in a line: SU-DIPG-XXV glioma cell viability, MIPE5.0 library, qHTS (AID 1347068; cut-off not given, nearly all actives have IC50 up to about 30 µM;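 on IC50: cells exposed to compound for 48 hours before viability readout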).
A short description of experiment [3]: liver-stage malaria parasite growth inhibition, primary screen, cell-based, HepG2, luciferase luminescence, HepG2 viability (AID 624349; in the data active means parasite load remaining mostly below about 12%, no sharp cut-off; inactive means mostly above about 10%;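 further: 100% = mean of DMSO negative control wells on the same plate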). The note with it: P. berghei liver stage in HepG2, luciferase luminescence, concentration not given here; parasite load remaining: stronger effect = lower value; viability: measured here: HepG2 viability without parasites.
A short description of experiment [4]: JHH-DIPG-1 glioma cell viability, MIPE5.0 library, CellTiter-Glo luminescence, qHTS (AID 1347067; cut-off not given, nearly all actives have AC50 up to about 26 µM;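 further: cells exposed to compound for 48 hours before readout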). The note with it: JHH-DIPG-1 glioma viability, CellTiter-Glo ATP luminescence.
Experiment [5] can be described thus: viability loss in pontine glioma line – cell-based, SU-DIPG-XXV, MIPE5.0, CellTiter-Glo, qHTS, dose response (AID 1347065; cut-off not given, nearly all actives have AC50 up to about 26 µM;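 further: cells exposed to compound for 48 hours before ATP readout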). As to conditions: CellTiter-Glo ATP luminescence.
A short description of experiment [6]: kinase inhibitors against Plasmodium liver-stage infection, cell-based, known kinase inhibitor set, luminescence, hepatoma host viability (AID 624392; call rule not given here;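 further: infected cells incubated roughly two days before readout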). The note with it: Plasmodium liver stage in hepatoma cells, luciferase luminescence, concentration not given here; liver cell % of control: measured here: host liver cell viability; parasite % of control: stronger effect = lower value.

Experiment [7] is described as follows: SU-DIPG-VI glioma cell viability, MIPE4.0 library, CellTiter-Glo luminescence, qHTS (AID 1347066; cut-off not given, nearly all actives have AC50 up to about 30 µM;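 further: cells exposed to compound for 48 hours before readout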). As to conditions: CellTiter-Glo ATP luminescence.
The nature of experiment [8]: sensitizers of A549 cells to miR-34 induction, primary screen, imaging, A549 dox-inducible miR-34, nuclei and caspase counts (AID 1347080;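 active means compounds whose cell count with miR-34 switched on is under 0.7 times the count with it off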). The note with it: A549 miR-34 inducible, Hoechst nuclei count, 48 h.
A short description of experiment [9]: modifiers of HSF1 nuclear foci, imaging, Selleck Cancer Library (AID 1347162; in the data active means plate-normalised HSF1 focus index below about 0.46). As to conditions: human cells, at 10 µM; SSMD: measured here: HSF1 foci SSMD mean; cell count: measured here: cell number; plate-normalised HSF1 focus index: stronger effect = lower value.
Experiment [10] in a line: survival rescue of mitochondrial mutant cells in low glucose, primary screen, MELAS cybrids, Rieske KO mouse fibroblasts, CellTiter-Glo (AID 1508586;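 active means mean z-score across replicates of 1.96 or higher in either the MELAS or the Rieske mutant cell line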;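 further: z relative to plate mean and SD of compound and empty wells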).
A short description of experiment [11]: ovarian cancer cell viability with rucaparib, profiling panel, oncology-focused library, rucaparib conditional (AID 1508598). The note with it: patient-derived ovarian cancer cells, CellTiter-Glo viability, 144 h, stronger effect = lower value.

Values joined by “and” are separate entries in the source; they are usually repeats but may differ in a detail not shown here. Equal values may be shown once. Records with an inconclusive call do not appear. Active and inactive are the calls of the source.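 How the source made its calls, unless noted: active means normalized viability below 100% at a tested concentration; inactive means the rest.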

For the molecule `C[C@@H](Nc1ncnc2[nH]c(-c3ccc(O)cc3)cc12)c1ccccc1`, the molecule was classed as inactive in experiment [1] and in [2].

As for `COc1ccc2nc3n[nH]c(C)c3c(NCCOCCO)c2c1`, in experiment [3], the parasite load remaining was 46.1% (inactive) and the viability stood at 90.1%. Besides, the molecule was called inactive in experiment [1]. Further, the call in experiment [4] was inactive.

For the molecule `C[C@@H](Nc1cc(F)cc(F)c1)c1cc(C(=O)N(C)C)cc2c(=O)cc(N3CCOCC3)oc12`, the concentration at half-maximal activity (AC50) in [5] is 9.34 µM (active).

Turning to `Cc1ccc(C(=O)Nc2ccc(Oc3cc4cnn(C)c4cc3-c3cn[nH]c3)c(F)c2)c(=O)n1-c1ccc(F)cc1`, in experiment [5], the AC50 is 4.68 µM (active).

For the molecule `CNc1nc(Nc2cnn([C@H]3CCN(C4COC4)C[C@@H]3F)c2Cl)ncc1C(F)(F)F`, in experiment [5], the AC50 was 20.9 µM (active).

`COc1cc2ncnc(Nc3cccc(Cl)c3F)c2cc1OC(=O)N1CCN(C)C[C@H]1C`: the result in [1] and in experiment [2] was inactive.

Take `Cn1cc(-c2cc(Oc3cc(F)c(NC(=O)C4(C(=O)Nc5ccccc5)CC4)cc3F)ccn2)cn1`: the results for the AC50 in [5] and in experiment [4] were 16.6 µM (active) and 18.6 µM (active), respectively.

For `O=C(c1c(F)ccc(NS(=O)(=O)N2CC[C@@H](F)C2)c1F)c1c[nH]c2ncc(-c3cnc(C4CC4)nc3)cc12`, the AC50 in experiment [5] was 10.5 µM (active).

As to `CN(C)CCOc1cc(-c2cn[nH]c2)ccc1NC(=O)C1COc2ccccc2O1` (configuration not stated), in experiment [6], the liver cell % of control is 74.6% and 79.4% and 100%; the parasite % of control was 63.3% (inactive) and 69.1% (inactive) and 49.5% (inactive). Besides, in [5], the AC50 is 7.42 µM (active). The result in experiment [7] was inactive.

Regarding `CN(C)CCCOc1ccc(-c2ccc3ncc4c(c3c2)n(C2CCOCC2)c(=O)n4C)cn1`, the half-maximal activity concentration (AC50) in experiment [5] was 5.74 µM (active). For the same molecule, in experiment [4], the outcome was inactive.

In the case of `O=C1Nc2nc(-c3c(O)cccc3OCC3CC3)cc([C@@H]3CCCNC3)c2CO1`, the half-maximal activity concentration (AC50) in experiment [5] is 18.6 µM (active); in experiment [4], 26.3 µM (active). In experiment [2], the IC50 is 13.2 µM (active).

In the case of `O=C(Nc1ccc(OC(F)(F)F)cc1)c1sccc1NCc1ccnc2ccccc12`, the figures for the AC50 in experiment [5] and in experiment [4] were 16.6 µM (active) and 5.9 µM (active), respectively. Besides, the result in experiment [2] was inactive. In addition, the fold change in [8] (stronger effect = lower value, cell number ratio, induced over uninduced) is 0.889 (inactive); in experiment [8] (measured here: relative caspase fold change +Dox/-Dox), 1.05. Further, the cell count is 4270 in experiment [8] (measured here: total cells with miR-34 induction, stronger effect = lower value); 4800 in [8] (measured here: total cells without miR-34 induction); 7420 in experiment [9]. The same molecule yielded an SSMD in [9] of 2.93. For the same molecule, the plate-normalised HSF1 focus index in experiment [9] is 1.18 (inactive). Also, the z-score is -0.433 (inactive) in experiment [10] (MELAS cybrid survival, CellTiter-Glo 48 h, stronger effect = higher value) and 0.766 in experiment [10] (Rieske KO mouse fibroblast survival, CellTiter-Glo 72 h). Also, the viability in experiment [11] (at 0.000305 µM, OCI-C5x cells, with rucaparib 10 µM, 100% = cells with rucaparib alone) is 104% (inactive); in experiment [11] (at 0.000305 µM, OCI-C5x cells, without rucaparib) it was 102% (inactive); in [11] (at 0.000305 µM, OCI-P5x cells, with rucaparib 20 µM, 100% = cells with rucaparib alone), 79.8% (active); in [11] (at 0.000305 µM, OCI-P5x cells, without rucaparib) it was 88.5% (active); in experiment [11] (at 0.00122 µM, OCI-C5x cells, with rucaparib 10 µM, 100% = cells with rucaparib alone), 108% (inactive); in experiment [11] (at 0.00122 µM, OCI-C5x cells, without rucaparib), 110% (inactive). The viability in [11] (at 0.00122 µM, OCI-P5x cells, with rucaparib 20 µM, 100% = cells with rucaparib alone) is 76.7% (active); in [11] (at 0.00122 µM, OCI-P5x cells, without rucaparib), 81.1% (active); in experiment [11] (at 0.00488 µM, OCI-C5x cells, with rucaparib 10 µM, 100% = cells with rucaparib alone) it was 98.6% (active); in [11] (at 0.00488 µM, OCI-C5x cells, without rucaparib), 105% (inactive); in [11] (at 0.00488 µM, OCI-P5x cells, with rucaparib 20 µM, 100% = cells with rucaparib alone), 79.8% (active); in [11] (at 0.00488 µM, OCI-P5x cells, without rucaparib), 79.7% (active). Besides, the viability in experiment [11] (at 0.0195 µM, OCI-C5x cells, with rucaparib 10 µM, 100% = cells with rucaparib alone) is 108% (inactive); in [11] (at 0.0195 µM, OCI-C5x cells, without rucaparib) it was 113% (inactive); in [11] (at 0.0195 µM, OCI-P5x cells, with rucaparib 20 µM, 100% = cells with rucaparib alone), 81% (active); in experiment [11] (at 0.0195 µM, OCI-P5x cells, without rucaparib), 79% (active); in [11] (at 0.0781 µM, OCI-C5x cells, with rucaparib 10 µM, 100% = cells with rucaparib alone) it was 108% (inactive); in [11] (at 0.0781 µM, OCI-C5x cells, without rucaparib), 113% (inactive). Besides, the viability in experiment [11] (at 0.0781 µM, OCI-P5x cells, with rucaparib 20 µM, 100% = cells with rucaparib alone) is 111% (inactive); in experiment [11] (at 0.0781 µM, OCI-P5x cells, without rucaparib), 108% (inactive); in [11] (at 0.313 µM, OCI-C5x cells, with rucaparib 10 µM, 100% = cells with rucaparib alone) it was 98.2% (active); in experiment [11] (at 0.313 µM, OCI-C5x cells, without rucaparib), 110% (inactive); in [11] (at 0.313 µM, OCI-P5x cells, with rucaparib 20 µM, 100% = cells with rucaparib alone), 107% (inactive); in experiment [11] (at 0.313 µM, OCI-P5x cells, without rucaparib), 110% (inactive). Further, the viability in experiment [11] (at 1.25 µM, OCI-C5x cells, with rucaparib 10 µM, 100% = cells with rucaparib alone) is 94.5% (active); in [11] (at 1.25 µM, OCI-C5x cells, without rucaparib) it was 107% (inactive); in experiment [11] (at 1.25 µM, OCI-P5x cells, with rucaparib 20 µM, 100% = cells with rucaparib alone) it was 103% (inactive); in experiment [11] (at 1.25 µM, OCI-P5x cells, without rucaparib), 112% (inactive); in experiment [11] (at 5 µM, OCI-C5x cells, with rucaparib 10 µM, 100% = cells with rucaparib alone), 89.4% (active); in experiment [11] (at 5 µM, OCI-C5x cells, without rucaparib), 117% (inactive). The viability in experiment [11] (at 5 µM, OCI-P5x cells, with rucaparib 20 µM, 100% = cells with rucaparib alone) is 77.3% (active); in experiment [11] (at 5 µM, OCI-P5x cells, without rucaparib) it was 54.8% (active).
